# Shown are actives, neighbours in structure and some others; about 4.8% of the full set was active somewhere.
# hgDAF-12 ag: agonists of H. glycines DAF-12 nuclear receptor; HEK293 GAL4-hgDAF12 UAS-luciferase reporter, agonist luminescence; normalized to butyrate control; activation, % at 6.8 µM; 1.8% of 370,000 active; AID 687014;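 active means activation above a cutoff set at the mean of all screened compounds plus 3 SD, cut at about 10% in these data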
# DAX1 inh-1: inhibits human nuclear receptor DAX1. P51843. HEK293 Gal4-DAX1 luciferase reporter, luminescence. inhibition, % at 6.75 µM. 0.99% of 340,000 active. AID 504766;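 active means inhibition above the mean over all tested compounds plus 3 SD, cut at about 4.2% in these data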;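 further: inhibition shows as a rise in luminescence from relieved DAX1 repression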
# Target sequence (P51843 207-470 limits assumed): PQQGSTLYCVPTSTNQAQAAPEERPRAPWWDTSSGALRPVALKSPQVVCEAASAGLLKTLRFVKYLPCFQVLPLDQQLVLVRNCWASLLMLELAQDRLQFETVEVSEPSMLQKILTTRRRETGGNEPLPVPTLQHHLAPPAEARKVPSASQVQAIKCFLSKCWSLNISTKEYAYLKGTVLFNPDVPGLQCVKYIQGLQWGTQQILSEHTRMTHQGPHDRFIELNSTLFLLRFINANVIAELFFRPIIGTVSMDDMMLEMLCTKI
# hcDAF-12 act: activators of H. contortus DAF-12 nuclear receptor | activation, % at 6.8 µM | 1.4% of 370,000 active | HEK293 hcDAF-12 lit1-tk-luc reporter, luminescence; 0% DMSO, 100% Δ7-dafachronic acid;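 active means activation above the mean of all tested compounds plus 3 SD, cut at about 5.5% in these data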
# SMARCA2 act: increases SMARCA2 function in MMTV reporter cells. activation, % at 9.1 µM. 1% of 370,000 active. MG213 cells, MMTV-luciferase reporter, dexamethasone, overnight; in the data active means activation above about 7.8%
# ssDAF-12 act: S. stercoralis DAF-12 activation, primary screen; 1% of 370,000 active; activation, % at 6.8 µM; AID 652126; HEK293 ssDAF-12/GRIP1 lit1-tk-luc reporter, luminescence; % of 3 µM dafachronic acid response;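 active means activation above the mean over all tested compounds plus 3 SD, cut at about 0.9% in these data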
# DAX1 inh-2: inhibitors of DAX1 repression of SF-1 activated StAR promoter | HEK293T StAR-luciferase reporter, SF-1/DAX-1 repression relief | inhibition, % at 6.8 µM | 1.1% of 370,000 active;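 active means inhibition above the mean over all tested compounds plus 3 SD, cut at about 3.6% in these data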;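 further: higher inhibition means more luminescence from relief of DAX-1 repression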
# Hits are given with their value; n = inactive; x = not tested or not shown; ! = not active in a repeat.
SMILES,hgDAF-12 ag,DAX1 inh-1,hcDAF-12 act,SMARCA2 act,ssDAF-12 act,DAX1 inh-2
NC(=O)c1cc2ccccc2o/c1=N/NC(=O)c1cccs1,n,n,n,n,n,n
Cc1[nH]n(-c2cccc(Cl)c2)c(=O)c1C=NCC(C)C,n,4.3,n,n,n,n
O=C(Nc1cccc2ccccc12)C1CCN(C(=O)NCc2ccccc2)CC1,n,n,n,n,n,n
NC(=O)c1c[nH]c2ccccc12,n,n,n,n,n,n
O=C(O)C1=C[C@H](c2ccccc2)C[C@H](OCCCCO)O1,n,n,n,n,n,n
O=C(O)Cc1nn(Cc2ccc(Cl)cc2)c(=O)c2ccccc12,n,9.0,n,n,n,n
Cc1cccc(Nc2nc(-c3ccccn3)cs2)n1,13,n,6.0,n,1.1,n
CC(C)Cc1nnc(NC(=O)C2=COCCO2)s1,n,n,n,n,n,3.8
CCCC(=O)Nc1ccc(C#Cc2ccccc2)cc1,12.4,n,n,n,n,n
Cc1cc[n+](CC(=O)Nc2nc3ccccc3s2)cc1,n,n,n,n,1.9,n
N=c1oc2ccc3ccccc3c2cc1-c1nc(-c2ccccc2)cs1,n,n,6.2,n,n,n
FC(F)(F)C1=NNC(c2ccc3ccccc3c2)=NN1,11.7,n,n,n,n,n
Cc1cccc(/C=c2\s/c(=C\C(=O)C(C)(C)C)[nH]c2=O)c1,n,n,n,n,n,n
Cc1nc2c(C(=O)NCCc3ccccc3)c[nH]n2c(=O)c1Cl,n,n,n,n,n,n
O=C1CC2(CCCC2)CC(=O)N1c1ccccc1,n,n,n,n,n,n
c1ccc2c(c1)Cn1c-2nc2ccccc21,13.2,n,6.0,n,n,n
O=C(O)CSCC(=O)Nc1ccccn1,n,5.4,n,n,n,n
O=C(CN1C(=O)NC2(CCCC2)C1=O)Nc1ccccc1F,n,n,n,n,n,n
Cc1ccccc1-n1c(=O)cc(N2CCN(Cc3ccccc3)CC2)[nH]c1=O,n,n,n,n,n,n
O=C(NNc1nc2c(F)cccc2s1)c1ccccc1,n,10.2,n,n,n,n
O=C(Cc1ccc(Br)cc1)N1CCOCC1,n,n,n,n,0.9,n
CCN(C(=O)CSc1nnc(-c2ccc(OC)cc2)n1N)c1c(N)n(Cc2ccccc2)c(=O)[nH]c1=O,n,n,n,n,n,n
COc1ccc2cc3c(N)nn(C(=O)c4cccc(F)c4)c3nc2c1,n,4.4,n,n,n,n
O=C(Nc1cc(-c2ccccc2)[nH]n1)c1ccc(Cl)cc1,n,n,n,n,1.7,n
O=[N+]([O-])c1ccc(C2=NN(c3ccccc3)C(c3ccco3)C2)cc1 (centres undefined),n,6.4,n,n,n,n
SMILES,hgDAF-12 ag,DAX1 inh-1,hcDAF-12 act,SMARCA2 act,ssDAF-12 act,DAX1 inh-2
COc1cccc(/C=N/NC(=O)C[n+]2ccccc2)c1OC,n,n,n,n,2.3,n
COc1ccc(C(=O)NCCS(=O)(=O)NCc2ccc(F)cc2)cc1,n,n,n,n,n,n
C/C(=N/NC(=O)c1cccs1)c1ccc(NC(=O)COc2ccc(Cl)cc2)cc1,11.9,4.7,n,n,n,n
Cc1ccc(OCCOc2ccc(Cl)cc2Cl)c(Br)n1,12,x,n,x,n,x
CCONc1ncnc2nonc12,n,n,n,n,n,n
CC1Oc2ccccc2OC1C(=O)Nc1nccs1 (centres undefined),n,n,n,n,n,n
CC1(C)C2(C#N)C(=O)NC(=O)C12C#N (centres undefined),n,n,n,n,n,n
CCN1C(=S)SC(=O)C1=C1C=C(C)OC(C)=C1,n,n,n,n,n,n
Cc1ccc(C)c(Nc2nc3c(S(=O)(=O)c4ccccc4)nnn3c3ccccc23)c1,n,n,n,n,n,n
CC(CNC(=O)COC(=O)c1cccnc1Cl)c1ccccc1 (centres undefined),n,n,n,n,1.2,n
CCCCNc1cc(=O)n(C)c(=O)[nH]1,n,8.1,n,n,n,n
CN(C)c1ccc(-c2nc3ccccc3n2C)cc1,n,n,n,n,n,4.0
S=C(Nc1ccc2c(c1)OCO2)N1CCN(Cc2ccco2)CC1,11.2,n,n,n,n,n
CC(=O)Nc1ccc(N=Cc2c(O)c3ccccc3oc2=O)cc1,n,n,n,n,n,n
O=C(COC(=O)c1c2c(nc3ccccc13)CCCCC2)NCc1ccc2c(c1)OCO2,n,n,n,n,n,n
Cc1ccc2nc(N3CCN(Cc4nnnn4C4CCCC4)CC3)c(C#N)cc2c1,n,5.7,n,n,n,n
Cc1ccc(-c2nc3ccccc3s2)cc1NC(=O)c1cc(-n2cnnc2)ccc1Cl,10,n,n,n,n,n
O=C/C(=C\Nc1ccc(Br)cc1)c1nc2ccccc2o1,n,n,n,n,n,n
O=C(CCS(=O)(=O)c1ccc(Br)s1)NCc1ccccc1,n,n,n,n,n,n
Cc1nc2c(-c3ccccc3)c[nH]n2c(=O)c1Cc1ccccc1,n,5.7,n,n,n,n
CCOc1ccc(CCNC(=O)c2ccc3nc(N4CCOCC4)sc3c2)cc1OCC,n,n,n,n,n,n
COc1ccccc1C(=O)Nc1cc(-c2ccc(C)cc2)no1,12,n,n,n,1.0,n
C=CCn1c(C)cc(C(=O)CSc2nc3ccccc3c(=O)[nH]2)c1C,n,n,n,n,n,n
Cc1n[nH]c2ccccc2c1=O,n,n,n,n,n,n
CCCn1nnc(NC(=O)c2ccc3ccccc3c2)n1,11,n,n,n,n,n
SMILES,hgDAF-12 ag,DAX1 inh-1,hcDAF-12 act,SMARCA2 act,ssDAF-12 act,DAX1 inh-2
Cc1nc2sccn2c(=O)c1S(=O)(=O)N1CCN(c2ccccc2)CC1,n,n,n,n,n,n
C[C@@H]1CN([C@@H](C)CO)C(=O)CCCn2nncc2CO[C@@H]1CN(C)C(=O)Nc1ccccc1F,n,n,n,n,n,n
CCCCCCc1ccc(-c2ncc(N)cn2)cc1,11.3,n,n,n,n,n
C(=NN=Cc1c[nH]c2ccccc12)c1c[nH]c2ccccc12,n,n,6.1,n,n,n
COCC(C)NC(=O)NC(=O)c1ccc(Cl)cc1 (centres undefined),n,n,n,n,1.1,n
O=C(CNC(=O)N1CC(=O)Nc2ccccc21)Nc1ccccc1F,n,n,n,n,1.0,n
O=Cc1ccc(OCc2ccccn2)cc1,11,n,n,n,n,n

# Screens from PubChem.
